Where two headings read alike, the source gives them in different places.
Key:
Design in all cases: species or system human, MV4-11 + K-562 + COLO205 + SK-N-BE2 + OVCAR-8
ADCK1 = conditions: read-out: apparent Kd; compound concentrations:100 nM and 1000 nM (sheet 'Samples'); n = 1
CIT = conditions: read-out: apparent Kd; compound concentrations:100 nM and 1000 nM (sheet 'Samples'); n = 1
CSNK1D = conditions: read-out: apparent Kd; compound concentrations:100 nM and 1000 nM (sheet 'Samples'); n = 1
CSNK1E = conditions: read-out: apparent Kd, n = 1
DJA1 = test system: T1, DJA1; conditions: read-out: apparent Kd; compound concentrations:100 nM and 1000 nM (sheet 'Samples'); n = 1
T1 construct: gene DNAJA1

GAK = conditions: read-out: apparent Kd; compound concentrations:100 nM and 1000 nM (sheet 'Samples'); n = 1
IARS = conditions: read-out: apparent Kd; compound concentrations:100 nM and 1000 nM (sheet 'Samples'); n = 1
PIK3CD = conditions: read-out: apparent Kd, n = 1
PRKACB = conditions: read-out: apparent Kd; compound concentrations:100 nM and 1000 nM (sheet 'Samples'); n = 1
PRKCD = conditions: read-out: apparent Kd; compound concentrations:100 nM and 1000 nM (sheet 'Samples'); n = 1
PRKCQ = conditions: read-out: apparent Kd; compound concentrations:100 nM and 1000 nM (sheet 'Samples'); n = 1
PRKD2 = conditions: read-out: apparent Kd; compound concentrations:100 nM and 1000 nM (sheet 'Samples'); n = 1
PRKD3 = conditions: read-out: apparent Kd; compound concentrations:100 nM and 1000 nM (sheet 'Samples'); n = 1
TNIK = conditions: read-out: apparent Kd; compound concentrations:100 nM and 1000 nM (sheet 'Samples'); n = 1
ADCK3 = conditions: read-out: apparent Kd, n = 1
ADRBK1 = conditions: read-out: apparent Kd; compound concentrations: 100 nM and 1000 nM (sheet 'Samples'), CATDS: 0.28294798490762901; n = 1
AKT2 = conditions: read-out: apparent Kd, compound concentrations: 100 nM and 1000 nM (sheet 'Samples'), n = 1
ATM = conditions: read-out: apparent Kd; compound concentrations: 100 nM and 1000 nM (sheet 'Samples'), CATDS: 0.21297510466852801; n = 1
CAMK4 = conditions: read-out: apparent Kd; compound concentrations: 100 nM and 1000 nM (sheet 'Samples'), CATDS: 7.7064865846565897E-2; n = 1
CDK6 = conditions: read-out: apparent Kd; compound concentrations: 100 nM and 1000 nM (sheet 'Samples'), CATDS: 7.4930063387868798E-2; n = 1
CDKL5 = conditions: read-out: apparent Kd; compound concentrations: 100 nM and 1000 nM (sheet 'Samples'), CATDS: 9.7869696626463096E-2; n = 1
CSNK2A1;CSNK2A3 = conditions: read-out: apparent Kd; compound concentrations: 100 nM and 1000 nM (sheet 'Samples'), CATDS: 6.2096943354302901E-2; n = 1
MAP2K1 = conditions: read-out: apparent Kd; compound concentrations: 100 nM and 1000 nM (sheet 'Samples'), CATDS: 6.2459835665012599E-2; n = 1
MAP2K2 = conditions: read-out: apparent Kd; compound concentrations: 100 nM and 1000 nM (sheet 'Samples'), CATDS: 6.9306858675437497E-2; n = 1
NNT = conditions: read-out: apparent Kd, n = 1
NQO1 = conditions: read-out: apparent Kd; compound concentrations: 100 nM and 1000 nM (sheet 'Samples'), CATDS: 8.3466895844620997E-2; n = 1
RIOK2 = conditions: read-out: apparent Kd; compound concentrations: 100 nM and 1000 nM (sheet 'Samples'), CATDS: 6.3640535742752496E-2; n = 1
GSK3A = conditions: read-out: apparent Kd; compound concentrations: 100 nM and 1000 nM (sheet 'Samples'), CATDS: 0.39261135326021201; n = 1
GSK3B = conditions: read-out: apparent Kd; compound concentrations: 100 nM and 1000 nM (sheet 'Samples'), CATDS: 0.34419414793352499; n = 1
BRAF = conditions: read-out: apparent Kd, n = 1
MAP2K5 = conditions: read-out: apparent Kd; compound concentrations: 100 nM and 1000 nM (sheet 'Samples'), CATDS: 0.203043275988008; n = 1
PTK6 = conditions: read-out: apparent Kd; compound concentrations: 100 nM and 1000 nM (sheet 'Samples'), CATDS: 0.17376653089903399; n = 1
RIPK3 = conditions: read-out: apparent Kd; compound concentrations: 100 nM and 1000 nM (sheet 'Samples'), CATDS: 9.1073681697651607E-2; n = 1
TESK1 = conditions: read-out: apparent Kd; compound concentrations: 100 nM and 1000 nM (sheet 'Samples'), CATDS: 9.2639666275084007E-2; n = 1
ZAK = conditions: read-out: apparent Kd; compound concentrations: 100 nM and 1000 nM (sheet 'Samples'), CATDS: 0.21269926478279999; n = 1
ERCC2 = conditions: read-out: apparent Kd; compound concentrations:100 nM and 1000 nM (sheet 'Samples'); n = 1
MAP4K5 = conditions: read-out: apparent Kd; compound concentrations:100 nM and 1000 nM (sheet 'Samples'); n = 1
AKT3 = conditions: read-out: apparent Kd; compound concentrations:100 nM and 1000 nM (sheet 'Samples'); n = 1
RIPK2 = conditions: read-out: apparent Kd; compound concentrations:100 nM and 1000 nM (sheet 'Samples'); n = 1
STK26 = conditions: read-out: apparent Kd; compound concentrations:100 nM and 1000 nM (sheet 'Samples'); n = 1
DHCR24 = conditions: read-out: apparent Kd; compound concentrations:100 nM and 1000 nM (sheet 'Samples'); n = 1
ERBB3 = conditions: read-out: apparent Kd; compound concentrations:100 nM and 1000 nM (sheet 'Samples'); n = 1
PI4KA = conditions: read-out: apparent Kd; compound concentrations:100 nM and 1000 nM (sheet 'Samples'); n = 1
PI4KB = conditions: read-out: apparent Kd; compound concentrations:100 nM and 1000 nM (sheet 'Samples'); n = 1
PIK3C2A = conditions: read-out: apparent Kd; compound concentrations:100 nM and 1000 nM (sheet 'Samples'); n = 1
PIK3C2B = conditions: read-out: apparent Kd; compound concentrations:100 nM and 1000 nM (sheet 'Samples'); n = 1
PIK3CA = conditions: read-out: apparent Kd; compound concentrations:100 nM and 1000 nM (sheet 'Samples'); n = 1
PIK3CB = conditions: read-out: apparent Kd; compound concentrations:100 nM and 1000 nM (sheet 'Samples'); n = 1
PRKDC = conditions: read-out: apparent Kd; compound concentrations:100 nM and 1000 nM (sheet 'Samples'); n = 1
GALK1 = conditions: read-out: apparent Kd; compound concentrations: 100 nM and 1000 nM (sheet 'Samples'), CATDS: 0.119899430557505; n = 1
MAPK14 = conditions: read-out: apparent Kd; compound concentrations: 100 nM and 1000 nM (sheet 'Samples'), CATDS: 0.15490410585255601; n = 1
MAPK1 = conditions: read-out: apparent Kd; compound concentrations: 100 nM and 1000 nM (sheet 'Samples'), CATDS: 0.12427254642557201; n = 1
PIM2 = conditions: read-out: apparent Kd; compound concentrations: 100 nM and 1000 nM (sheet 'Samples'), CATDS: 0.117779820663657; n = 1
STK16 = conditions: read-out: apparent Kd; compound concentrations: 100 nM and 1000 nM (sheet 'Samples'), CATDS: 0.13061388910889801; n = 1
[1] = compound concentrations:100 nM and 1000 nM (sheet 'Samples')

SMILES: Cc1n[nH]c2ccc(-c3cc(OC[C@@H](N)Cc4ccccc4)cnc3-c3ccoc3)cc12.Cc1n[nH]c2ccc(-c3cc(OC[C@@H](N)Cc4ccccc4)cnc3-c3ccoc3)cc12.O=C(O)C(F)(F)F.O=C(O)C(F)(F)F [GSK507358A]
- potency estimated from few doses (ADCK1): 1140 nM
- potency estimated from few doses (CIT): 1120 nM
- potency estimated from few doses (CSNK1D): 711 nM
- potency estimated from few doses (CSNK1E; [1]): 1160 nM
- potency estimated from few doses (DJA1): 890 nM
- potency estimated from few doses (GAK): 1500 nM
- potency estimated from few doses (IARS): 2080 nM
- potency estimated from few doses (PIK3CD; [1]): 108 nM
- potency estimated from few doses (PRKACB): 1740 nM
- potency estimated from few doses (PRKCD): 1510 nM
- potency estimated from few doses (PRKCQ): 1580 nM
- potency estimated from few doses (PRKD2): 690 nM
- potency estimated from few doses (PRKD3): 353 nM
- potency estimated from few doses (TNIK): 141 nM

SMILES: O=C1NC(=O)C(c2c[nH]c3ccccc23)=C1c1ccccc1 [RO0316849-000]
- potency estimated from few doses (ADCK3; compound concentrations: 100 nM and 1000 nM (sheet 'Samples'), CATDS: 0.47545697813848398): 812 nM
- potency estimated from few doses (ADRBK1): 2270 nM
- potency estimated from few doses (AKT2; CATDS: 0.297394073145339): 2010 nM

SMILES: Cc1nc(-c2ccccc2)n2nc(NCCCN3CCOCC3)ncc12 [GW874091X]
- potency estimated from few doses (ADCK3; compound concentrations: 100 nM and 1000 nM (sheet 'Samples'), CATDS: 9.8029447870553399E-2): 915 nM
- potency estimated from few doses (AKT2; CATDS: 6.9315360856789104E-2): 1850 nM
- potency estimated from few doses (ATM): 287 nM
- potency estimated from few doses (CAMK4): 1460 nM
- potency estimated from few doses (CDK6): 1550 nM
- potency estimated from few doses (CDKL5): 917 nM
- potency estimated from few doses (CSNK1E; compound concentrations: 100 nM and 1000 nM (sheet 'Samples'), CATDS: 6.4509222244259798E-2): 2210 nM
- potency estimated from few doses (CSNK2A1;CSNK2A3): 2450 nM
- potency estimated from few doses (MAP2K1): 2410 nM
- potency estimated from few doses (MAP2K2): 1850 nM
- potency estimated from few doses (NNT; compound concentrations: 100 nM and 1000 nM (sheet 'Samples'), CATDS: 7.4633464586539203E-2): 1560 nM
- potency estimated from few doses (NQO1): 1240 nM
- potency estimated from few doses (RIOK2): 2290 nM

SMILES: Cc1ccc(C)c(C2=C(c3cn(C)c4ccccc34)C(=O)NC2=O)c1 [RO0317699-000]
- potency estimated from few doses (ADCK3; compound concentrations: 100 nM and 1000 nM (sheet 'Samples'), CATDS: 0.28187952548436401): 629 nM
- potency estimated from few doses (GSK3A): 316 nM
- potency estimated from few doses (GSK3B): 404 nM

SMILES: CCCS(=O)(=O)Nc1ccc(F)c(-n2cc(-c3cncc(OC)c3)nn2)c1F [BI00865461]
- potency estimated from few doses (ADCK3; compound concentrations: 100 nM and 1000 nM (sheet 'Samples'), CATDS: 9.7263378995511504E-2): 1210 nM
- potency estimated from few doses (BRAF; compound concentrations: 100 nM and 1000 nM (sheet 'Samples'), CATDS: 0.639948734699749): 7.45 nM
- potency estimated from few doses (MAP2K5): 70.4 nM
- potency estimated from few doses (PTK6): 108 nM
- potency estimated from few doses (RIPK3): 1790 nM
- potency estimated from few doses (TESK1): 1610 nM
- potency estimated from few doses (ZAK): 62.5 nM

SMILES: Nc1ncc(-c2cccnc2)c2scc(-c3ccc4c(c3)CCN4C(=O)Cc3ccccc3)c12 [GSK683281A]
- potency estimated from few doses (ADCK3; [1]): 760 nM
- potency estimated from few doses (ERCC2): 1560 nM
- potency estimated from few doses (MAP4K5): 1560 nM

SMILES: CN(C)CCOc1ccc(-c2nc(-c3ccc4c(c3)CC/C4=N/O)c(-c3ccncc3)[nH]2)cc1 [SB-590885_KCGS]
- potency estimated from few doses (ADCK3; [1]): 1150 nM
- potency estimated from few doses (AKT3): 1900 nM
- potency estimated from few doses (BRAF; [1]): 88.6 nM
- potency estimated from few doses (NNT; [1]): 1680 nM
- potency estimated from few doses (RIPK2): 679 nM
- potency estimated from few doses (STK26): 2210 nM

SMILES: COc1ccc(-c2cc3c(C)nc(N)nc3n([C@H]3CC[C@H](OCCO)CC3)c2=O)cn1 [PFE-PKIS_29]
- potency estimated from few doses (ADCK3; [1]): 1460 nM
- potency estimated from few doses (DHCR24): 1750 nM
- potency estimated from few doses (DJA1): 1960 nM
- potency estimated from few doses (ERBB3): 453 nM
- potency estimated from few doses (PI4KA): 61.5 nM
- potency estimated from few doses (PI4KB): 702 nM
- potency estimated from few doses (PIK3C2A): 999 nM
- potency estimated from few doses (PIK3C2B): 34.9 nM
- potency estimated from few doses (PIK3CA): 1.27 nM
- potency estimated from few doses (PIK3CB): 10.3 nM
- potency estimated from few doses (PIK3CD; [1]): 0.67 nM
- potency estimated from few doses (PRKDC): 817 nM

SMILES: Cc1ccc(NC(=O)c2ccnc(N3CCN(C)CC3)c2)cc1-c1ccc(C(=O)NCC2CC2)cc1 [GW775604X]
- potency estimated from few doses (ADCK3; compound concentrations: 100 nM and 1000 nM (sheet 'Samples'), CATDS: 0.117650755909267): 1660 nM
- potency estimated from few doses (GALK1): 1570 nM
- potency estimated from few doses (MAPK14): 840 nM
- potency estimated from few doses (MAPK1): 1430 nM
- potency estimated from few doses (PIK3CD; compound concentrations: 100 nM and 1000 nM (sheet 'Samples'), CATDS: 0.661841764967533): 59 nM
- potency estimated from few doses (PIM2): 1650 nM
- potency estimated from few doses (STK16): 1250 nM
